Screens as filed in PubChem.
Compounds with a hit are over-represented: about 4.6% of the library has one in this group of screens.
tim10-1 inh: tim10-1 yeast growth inhibition; inhibition, % at 20 µM; S. cerevisiae tim10-1 ts strain growth, BacTiter-Glo, 24 h; hit rate 2.2% among 330,000;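 active = inhibition of at least 40%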;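 note: mutant grown at 25 °C; 0% = DMSO wells with yeast and 100% = wells holding no yeast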
SKKanGAS inh: SKKanGAS growth inhibition; S. pyogenes SKKanGAS, kanamycin growth, BacTiter-Glo, 6 h; inhibition, % at 7.5 µM; hit rate 1.3% among 300,000;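 active = mean replicate score, as percent of positive control median, at least 50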;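 note: strain carries kanamycin resistance gene driven by streptokinase promoter and grows in 40 µg/ml kanamycin; loss of luminescence reflects streptokinase promoter inhibition or plain growth inhibition; 0% = median of DMSO wells and 100% = positive control at its reference dose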
tim23-1 inh: growth inhibitors of tim23-1 mutant yeast | inhibition, % at 20 µM | hit rate 1.3% among 330,000 | S. cerevisiae tim23-1 growth, BacTiter-Glo luminescence, 24 h;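 active = growth inhibition of the mutant yeast at or above 50%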;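 note: temperature-sensitive mutant grown at 25 °C; plate controls were DMSO-treated mutant yeast for no effect and medium wells lacking yeast for full effect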
NALP3 yeast inh: inhibitors of NALP3 inflammasome in yeast | inhibition, % at 10 µM | hit rate 0.39% among 330,000 | AID 2825 | Yeast reconstituted NLRP3/ASC/caspase-1, beta-gal luminescence, 24 h;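 active = inhibition of 50% or more; inactive = inhibition below 50%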;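 note: plate controls were induced DMSO wells for no effect and uninduced yeast grown without galactose for full effect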
PfHsp90 yeast 2: growth inhibition of yeast expressing Plasmodium Hsp90 | S. cerevisiae expressing PfHsp90, BacTiter-Glo ATP, 48 h; yeast lacking PDR1 and PDR3 efflux regulators | inhibition, % at 9.4 µM | hit rate 0.32% among 310,000 | AID 504621;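 active = every replicate shows inhibition above about 80%, whatever the replicate mean, limit read from the data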;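 note: 0% = DMSO neutral controls and 100% = 20 µM radicicol positive controls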
TIM10 inh: TIM10 yeast growth inhibition. S. cerevisiae TIM10 strain growth, BacTiter-Glo luminescence, 24 h. hit rate 1.4% among 330,000. inhibition, % at 10 µM;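 active = inhibition of 40% or more at the single tested concentration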;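 note: wild-type TIM10 isogenic control strain grown at permissive 25 °C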
tim10-1 conf: tim10-1 yeast growth inhibition, confirmed; inhibition, % at 20 µM; S. cerevisiae tim10-1 ts strain growth, BacTiter-Glo, 24 h; hit rate 56% among 7,400; shares compounds with tim10-1 inh;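 active = inhibition of yeast growth at or above a set limit in either of two repeat tests at 20 µM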;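 note: tim10-1 mutant grown at permissive 25 °C to find synthetic lethal compounds; 0% = DMSO yeast wells and 100% = medium wells without yeast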
TIM10 conf: confirmation of TIM10 yeast growth inhibitors | shares compounds with TIM10 inh | S. cerevisiae tim10 strain growth, BacTiter-Glo luminescence, 24 h | AID 463215 | hit rate 63% among 4,600 | inhibition, % at 10 µM;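 active = inhibition of yeast growth at or above a set limit in either of two replicates at 10 µM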;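 note: this counterscreen used the strain with wild-type TIM10; 0% = yeast with DMSO and 100% = medium wells lacking yeast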
tim23-1 confirm: confirmation of tim23-1 mutant yeast growth inhibitors. shares compounds with tim23-1 inh. S. cerevisiae tim23-1 growth, BacTiter-Glo luminescence, 24 h. inhibition, % at 20 µM. hit rate 83% among 4,400. AID 463218;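 active = inhibition above about 39% in either of two replicate wells at 20 µM, limit read from the data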;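 note: temperature-sensitive tim23-1 mutant grown at 25 °C; 0% = DMSO wells with yeast and 100% = medium wells without yeast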
Starred values were filed as active, the others as inactive; · = not tested or not shown.

SMILES | tim10-1 inh | SKKanGAS inh | tim23-1 inh | NALP3 yeast inh | PfHsp90 yeast 2 | TIM10 inh | tim10-1 conf | TIM10 conf | tim23-1 confirm
Cc1ccc(-c2nc(N/N=C/c3ccncc3)c3ccccc3n2)cc1 | 73.7* | 8.6 | 75.6* | 7.6 | 17.1 | 60.0* | 69.0* | 60.0* | 80.7*
Cc1ccc(-c2ccnc3c(Br)c(C)nn23)cc1 | 41.0* | 5.6 | 57.8* | 10.6 | -13.3 | 14.6 | 29.5 | · | 39.1*
Oc1c(N=Nc2ccccn2)ccc2ccccc12 | 72.1* | 69.1* | 52.8* | 19.6 | · | 41.5* | 53.2* | 46.0* | 75.6*
O=C1Nc2ccccc2/C1=N\N=C\C1=C(N2CCOCC2)C(=C\c2ccccc2)/CC1 | 61.2* | 26.7 | 58.5* | -5.6 | 6.4 | 46.5* | 51.7* | 36.1* | 50.6*
COc1cc(C(=O)OC(C)C(=O)NC2CCCCC2C)c([N+](=O)[O-])cc1OC (stereo not given) | 18.5 | -15.6 | 16.6 | -3.7 | · | 4.3 | · | · | ·
Cc1occc1C(=O)O/N=C(\N)c1ccc(Cl)cc1 | 65.6* | -2.3 | 82.3* | 33.1 | -14.1 | 47.2* | 24.4 | 38.4* | 76.5*
CCn1c(Sc2ccc(N)cc2Cl)nc2ccccc21 | 47.1* | 6.6 | 65.9* | 30.8 | 21.9 | 43.8* | 49.6* | 46.6* | 46.9*
CCOC(=O)n1n[n+]([O-])c2ccccc21 | 1.8 | -12.3 | 1.6 | 9.9 | -14.1 | 1.3 | · | · | ·
Cc1cc(Nc2ccccc2)n(-c2ccccc2)n1 | 14.7 | 3.1 | -1.3 | 5.8 | -10.8 | -6.0 | · | · | ·
COn1c(=O)c(-c2ccccc2)[n+]([O-])c2ccccc21 | 27.5 | 2.2 | 21.6 | 1.6 | 1.1 | 19.3 | · | · | ·
CCN(CC)/C(Sc1ccccc1)=C(\C(Cl)=C(Cl)Cl)[N+](=O)[O-] | 44.1* | -0.4 | 51.2* | 0.7 | 3.4 | 46.3* | 35.1* | 18.9 | 50.5*
COC(=O)c1ccn(Cc2ccccc2Cl)n1 | · | 3.3 | · | · | -37.4 | · | · | · | ·
Cc1cc2nc(C3CCN(C(=S)NCCCOC(C)C)CC3)[nH]c2cc1C | -4.2 | 17.3 | -7.7 | 12.1 | -32.4 | -1.8 | · | · | ·
COc1cccc(CNC(=O)Cn2cccc2C(=O)c2ccccc2C)c1 | 25.4 | -1.5 | 25.3 | 5.0 | -29.2 | -1.1 | · | · | ·
O/N=C(\c1ccc(Cl)cc1)c1cc2ccccc2o1 | 45.8* | 13.1 | 67.1* | 9.0 | -44.1 | 53.2* | 67.2* | 59.6* | 63.6*
Cc1ccccc1N=Cc1c(O)n(-c2nccs2)c(=O)c2ccccc12 | 47.9* | -3.9 | 59.4* | 13.3 | -21.1 | 47.1* | 47.0* | 45.6* | 56.0*
COc1ccc(/C=C\C(=O)c2c(O)ccc3c(C)cc(=O)oc23)cc1 | 51.8* | 26.3 | 53.3* | 15.5 | -5.7 | 37.3 | 36.3* | · | 51.0*
Cc1ccccc1CC(=O)c1ccc(O)c(C)c1O | 49.1* | -24.6 | 61.3* | -3.8 | 10.2 | 31.4 | 45.5* | · | 65.5*
CCN1/C(=C/C(C)=C/c2sc3ccccc3[n+]2CC)Sc2ccccc21 | 80.2* | 100.5* | 82.3* | -6.5 | 71.6 | 78.9* | 75.5* | 88.0* | 81.5*
O=C(NC(=S)Nc1c(Cl)ccc2nsnc12)c1ccco1 | 27.9 | 5.6 | 16.1 | 4.9 | -13.3 | 2.9 | · | · | ·
CCOC(=O)C1CCN(C(=O)c2cc(S(=O)(=O)N3CCCCCC3)ccc2OC)CC1 | 21.1 | -11.5 | 10.4 | 10.7 | · | 9.4 | · | · | ·
Cc1ccc(-c2cc3ncc(C#N)c(N)n3n2)cc1 | 5.0 | 6.2 | -23.1 | 18.2 | -11.6 | -1.2 | · | · | ·
CC(C)CNC(=O)C1CCN(S(=O)(=O)c2ccc3c(c2)OCCO3)CC1 | -15.5 | -12.1 | -14.6 | 13.0 | 22.7 | -4.5 | · | · | ·
O=C(c1nc2ccc(Cl)cn2c1CNCCc1cnccn1)N1CCCCCCC1 | 9.0 | -5.7 | -3.0 | 6.3 | -3.5 | 6.5 | · | · | ·
Cc1sc(NC(=O)c2ccco2)c(CN2CCN(c3ccccn3)CC2)c1C | 48.1* | 19.9 | 59.1* | 3.2 | -20.2 | 27.1 | 32.5* | · | 54.9*
SMILES | tim10-1 inh | SKKanGAS inh | tim23-1 inh | NALP3 yeast inh | PfHsp90 yeast 2 | TIM10 inh | tim10-1 conf | TIM10 conf | tim23-1 confirm
CC(C)(C)N(Cc1ccccc1)C(=O)COC(=O)c1ccc([N+](=O)[O-])o1 | 45.0* | · | 52.8* | 23.7 | -26.2 | 26.8 | 31.1 | · | 45.9*
CN1/C(=C/C2CC(=O)N(c3ccc([N+](=O)[O-])cc3)C2=O)C(C)(C)c2ccccc21 (stereo not given) | 66.3* | 6.1 | 51.1* | -0.4 | -2.5 | 51.4* | 61.7* | 41.9* | 66.0*
CCCCN(CC)S(=O)(=O)c1ccc(C(=O)Nc2nnc(CSC)o2)cc1 | 18.6 | 25.3 | 9.6 | 7.5 | 19.6 | 20.2 | · | · | ·
COc1ccc(NC(=O)c2cc3ccccc3o2)cc1OC | -7.6 | -10.6 | 12.8 | 19.7 | -4.7 | -0.5 | · | · | ·
Cc1ccc(C(=O)Cn2c(NCCO)nc3ccccc32)cc1 | 1.9 | -1.4 | 0.4 | -3.9 | 1.2 | -1.4 | · | · | ·
O=C(ONC1=NCCCCC1)c1c(F)cccc1F | 50.8* | -5.9 | 53.1* | 7.3 | -48.8 | 43.9* | 45.0* | 33.3* | 59.3*
Cc1ccc2c(c1)C(=O)C(=O)N2CC1COc2ccccc2O1 (stereo not given) | 41.0* | 1.1 | 65.5* | 17.9 | -27.9 | 18.4 | 30.2 | · | 77.6*
O=C1C(Cc2ccccc2)Nc2ncnc(N3CCN(c4ccccc4)CC3)c2N1Cc1ccc(Br)cc1 (stereo not given) | 14.4 | · | 27.4 | 17.6 | 1.0 | 17.4 | · | · | ·
COc1ccc(N=Cc2nc(-c3ccccc3)oc2OC(C)=O)cc1 | 46.2* | -3.0 | 70.0* | 1.4 | -10.5 | 47.9* | 47.2* | 25.8 | 63.0*
O=[N+]([O-])c1ccccc1S(=O)(=O)Nc1ccc(S(=O)(=O)Nc2nccs2)cc1 | 61.2* | 4.4 | 63.4* | 7.3 | -0.7 | 51.4* | 62.8* | 54.4* | 56.0*
O=C(CCNS(=O)(=O)c1ccc(Br)s1)NC1CCCC1 | 8.6 | -9.0 | 12.7 | -13.1 | · | -12.8 | · | · | ·
CCCN(c1nc(C)cc(OC)n1)S(=O)(=O)c1ccccc1 | 43.9* | 4.5 | 50.7* | -8.2 | -33.3 | 33.7 | 18.4 | · | 39.9*
CCCc1cc(=O)c2ccc(OC/C(C)=N/O)cc2o1 | 8.1 | 0.3 | 10.9 | 11.7 | -15.7 | 8.5 | · | · | ·
N/C(=N\OC(=O)c1cc(-c2ccccc2)nc2ccccc12)c1ccc(Cl)cc1 | 59.1* | -7.9 | 69.8* | -13.8 | -1.3 | 89.1* | 44.2* | 86.6* | 42.3*
Cc1ccc(NC(=O)C(C)c2ccc([N+](=O)[O-])cc2)cc1Cl (stereo not given) | 57.9* | -5.6 | 51.4* | 11.6 | -14.3 | 58.7* | 59.2* | 48.4* | 60.8*
O=C(CNC(=O)c1ccc(Br)o1)NCC1CCCCC1 | 4.0 | · | 6.6 | 8.6 | · | 2.6 | · | · | ·
Cc1ccn2cc(-c3ccc(O)c(O)c3)nc2c1 | -7.4 | 6.5 | 20.2 | 10.0 | 6.6 | 6.8 | · | · | ·
